Source: PubChem BioAssay
PLK1 PBD inh = qHTS for Inhibitors of PLK1-PDB (polo-like kinase 1 - polo-box domain): Primary Screen; Potency, µM, for inactives: max response, negative = inhibition, actives largely listed as inhibitors; AID 720504, 2013; Serine/threonine-protein kinase PLK1 (Homo sapiens), P53350; Plk1 PBD binding of FITC phosphopeptide, fluorescence polarization; 2.8% of 360,000 active; also: potency is read from the fitted curve at half-maximal effect; series mostly up to about 57 µM; % is scaled to controls: 0 for no effect and ±100 for the full control effect; nearly all actives have a fitted effect of over 65% in size
PI5P4Ka inh = qHTS for Inhibitors of phosphatidylinositol 5-phosphate 4-kinase (PI5P4K). PI5P4Kalpha enzyme, ADP-Glo luminescence, 60 min; stronger effect = lower value. max response, %. 1.2% of 330,000 active; active = max response of -50% or lower; inconclusive = between -30% and -50%; inactive = -30% or higher; also: value at the top dose of about 77 µM; % is scaled to controls: 0 for no effect and ±100 for the full control effect
Target sequence (P48426 whole entry, looked up): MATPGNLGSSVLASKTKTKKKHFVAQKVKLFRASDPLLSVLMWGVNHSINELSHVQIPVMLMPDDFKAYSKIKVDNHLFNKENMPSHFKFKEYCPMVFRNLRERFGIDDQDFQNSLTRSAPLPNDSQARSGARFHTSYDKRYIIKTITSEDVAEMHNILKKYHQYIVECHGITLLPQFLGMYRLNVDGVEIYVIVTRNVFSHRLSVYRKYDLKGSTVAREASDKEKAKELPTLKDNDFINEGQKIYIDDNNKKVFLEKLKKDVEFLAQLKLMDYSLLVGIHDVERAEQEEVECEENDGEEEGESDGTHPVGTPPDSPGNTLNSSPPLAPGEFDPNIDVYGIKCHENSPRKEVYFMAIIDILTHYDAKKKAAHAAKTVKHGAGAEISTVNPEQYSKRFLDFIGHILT
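Enzyme plus substrate dispensed, test compounds pinned in, then ATP (5 microM final) added. After 60 min at RT, ADP-Glo reagent 1 for 45 min and reagent 2 for 30 min preceded luminescence imaging.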
Rango-impB inh = qHTS Assay for Inhibitors of Rango (Ran-regulated importin-beta cargo) - Importin beta complex formation; Potency, µM (series often up to 92.2 µM), for inactives: top-dose inhibition of complex formation; 0.031% of 340,000 active; Rango CFP/YFP FRET sensor + importin beta, 45 min; calls by dose curve;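 also: potency is read from the fitted curve at half-maximal effect; 0% = DMSO wells and 100% = buffer wells lacking importin beta; nearly all actives have a fitted effect of over 15% in size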
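FRET biosensor (snurportin 1 IBB flanked by EYFP and cerulean), 50 nM, with compound 5 min, then 0.125 microM importin beta in PBS, 1 mM DTT, 0.02% Tween-20, 0.1% BSA. CFP/YFP ratio read after 45 min at room temperature; pre-read flags interference.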
VDR inh = Inhibitors of the vitamin D receptor (VDR): qHTS | Vitamin D3 receptor (Homo sapiens), P11473 | VDR-SRC2-3 peptide fluorescence polarization, 2 h | 0.93% of 400,000 active | Potency, µM, inactives show max response, negative = inhibition, usual class: inhibitors; also: potency is read from the fitted curve at half-maximal effect; % is scaled to controls: 0 for no effect and ±100 for the full control effect
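Fluorescence polarization assay of small-molecule disruption of VDR binding to coregulator peptide SRC2-3. Compounds and controls pin-transferred, then read after 2 h incubation at ambient room temperature.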
KAT2A inh = qHTS Assay for Inhibitors of GCN5L2; Histone acetyltransferase KAT2A (Homo sapiens), Q92830; GCN5L2 HAT assay, ThioGlo1 CoA-SH fluorescence; Potency, µM (highest dose often 58.9 µM), for the others: at the top dose activity change, negative = inhibition, usual class: inhibitors; 0.21% of 390,000 active; also: potency is read from the fitted curve at half-maximal effect; % is scaled to controls: 0 for no effect and ±100 for the full control effect
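qHTS, 1536-well. 20nM enzyme, pH 7.5 HEPES/EDTA/Tween-20 buffer; 15 min compound preinc., RT. Start: 75uM H3(1-25), 70uM AcCoA, 50uM ThioGlo1. Read Ex340/Em540 at t=0 (autofluorescence flag) and t=20 min.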
Rango release inh = qHTS Assay for Inhibitors of RanGTP induced Rango (Ran-regulated importin-beta cargo) - Importin beta complex dissociation. Snurportin-1 (Homo sapiens) + GTP-binding nuclear protein Ran (Homo sapiens) + Importin …. Biochemical FRET Rango-importin beta, RanGTP-induced dissociation. Potency, µM (titrated, usually from 46.1 µM), inactives show at the highest dose activity change, negative = inhibition. 0.071% of 340,000 active. AID 540253, 2011; calls by dose curve; also: potency is read from the fitted curve at half-maximal effect; % of control where 0% means no effect; nearly all actives have a fitted effect of over 45% in size
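Rango (0.1 uM)–importin beta (0.25 uM) complex; RanGTP-RCC1 trigger; 45 min RT; CFP/YFP FRET read.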
Numbers without * were called inactive; u = inconclusive; x = not tested or not shown; [ ] = another dose, or the depositor's remark. In the library only some 3.6% were active in any assay of this set; here they are far more common. Unless noted, calls follow the shape of the dose curve; as a rule, active = well fitted curve in the direction sought with a large enough effect; inconclusive = small, poorly fitted or top-dose-only effect, or another doubt; inactive = no such curve, though single readings can be large; an effect the other way counts as inactive or inconclusive.

SMILES | PLK1 PBD inh | PI5P4Ka inh | Rango-impB inh | VDR inh | KAT2A inh | Rango release inh
O=C(Nc1nc(=O)[nH]s1)c1ccccc1 | -19% | 0 | 0% | 6% | -5% | -6%
Cc1nc2c(C)cccc2cc1C(=O)N/N=C/c1ccc(C(=O)O)cc1 | 30µM* | 10 | u | -7% | 0% | 13%
Cc1csc(C(C)NC(=O)c2ccc(OC3CCN(CCc4ccccc4)CC3)cc2)n1 (stereo unspecified) | 30µM* | 2 | -4% | -19% | -6% | 1%
CC1C(C#N)=C(SCC(N)=O)NC2=C1C(=O)CC(C)(C)C2 (stereo unspecified) | 27µM* | -6 | u | u | -4% | u
COc1ccc(N2C(=O)NC(NS(=O)(=O)c3ccccc3)(C(F)(F)F)C2=O)cc1 (stereo unspecified) | 2% | -4 | -2% | -11% | -1% | -2%
O=C(CSCCc1ccccn1)Nc1ccccn1 | u | 1 | 3% | u | -1% | 6%
COc1cc(NS(=O)(=O)c2ccc(NC(=S)NC(=O)c3sc4ccccc4c3Cl)cc2)nc(OC)n1 | u | -27 | -6% | -12% | 0% | -26%
COc1ccc(-n2cc(-c3ccc(OC)c(OC)c3)[nH]c2=S)cc1 | 24µM* | -14 | 0% | -15% | -8% | 6%
COc1cc(/C=C2/C(=N)N3C(SC)=NSC3=NC2=O)ccc1OC(=O)c1ccco1 | u | u | u | u | -3% | u
CCc1cccc(C)c1NC(=O)COCc1cc(-c2ccc3c(c2)OCO3)on1 | x | x | x | 5% | -11% | x
Cc1ccc(CNC(=O)CN(C)S(=O)(=O)c2ccc3c(c2)c(=O)n(C)c(=O)n3C)cc1 | x | x | x | -13% | -6% | x
CCN1CCC(O)(/C=C/c2ccc(C(C)C)cc2)C(C(=O)/C=C/c2ccc(C(C)C)cc2)C1 (stereo unspecified) | -29% | -1 | 5% | 40µM* | x | -24%
O=C1NC(=Nc2ccccc2Cl)S/C1=C\c1cccc([N+](=O)[O-])c1O | 27µM* | -85* | 5% | 79µM* | -4% | -10%
CC(=O)c1cc(C#N)c(NCc2cc(-c3ccccc3)no2)nc1C | 0% | 0 | 2% | 0% | 2% | 5%
CC1(C)CCCN(C(=O)c2coc(=O)c(Br)c2)C1 | 11µM* | -82* | -2% | -9% | -25% | -23%
CN(CCCNC(=O)C1CCN(S(=O)(=O)c2cccc3nsnc23)CC1)Cc1ccccc1 | -4% | -2 | -3% | 9% | 0% | -7%
CCOc1ccc(-n2cc(-c3ccccc3)c3c(N4CCC(C)CC4)ncnc32)cc1 | x | x | x | 11% | -18% | x
O=C(O)CN1C(=O)/C(=C\c2cccc(OCc3ccc(Cl)cc3Cl)c2)SC1=S | 21µM* | -1 | 0% | u | u | 14%
S=c1nc2[nH]c3ccccc3c2n[nH]1 | 3.8µM* | -50* | 3% | u | x | 6%
CC(=O)c1cccc(NC(=O)CC(c2ccc(C)cc2)N2Cc3ccccc3C2=O)c1 (stereo unspecified) | x | x | x | 10% | 1% | x
CC(=O)c1sc2nsc(SCCN3CCCC3)c2c1N | 7.5µM* | u | u | -9% | -12% | -4%
CCOc1ccc(/C=C/C(=O)c2ccc(-c3ccccc3)cc2)cc1 | -24% | -3 | 2% | -17% | -10% | 0%
Cc1ccc(Cl)cc1N1CCN(C(=O)c2sc3nc4n(c(=O)c3c2C)CCC4)CC1 | x | x | x | 18% | -2% | x
CCN(Cc1ccncc1)Cc1c(O)ccc2cc(Br)ccc12 | 11µM* | u | u | -16% | -2% | 2%
